This is a sample that favours compounds with a hit; in the whole collection about 2.8% have one here.
KKLEB cytotox = CF airway cell cytotoxicity counter-screen. activity change (cytotoxicity), % at 5 µM. 360,000 tested, 0.36% active. KKLEB CF airway cells viability, ATPlite luminescence, overnight; active compounds read low; cells stimulated with P. aeruginosa culture filtrate. AID 602141;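 active means corrected activity change at or below -50% at 5 µM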
Peg3 prom inh-1 = inhibitors of Peg3 promoter; HeLa PEG-Prom luciferase reporter, luminescence, overnight; inhibition, % at 20 µM; 360,000 tested, 1.7% active; AID 588405;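 active means inhibition of at least 50% at 20 µM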
HIF-2a block = HIF-2a inhibition; 360,000 tested, 0.72% active; 786-0 RCC cells HIF-2a reporter, luciferase luminescence, overnight; inhibition, % at 18.8 µM; AID 624352;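 active means inhibition of the luminescence signal of 40% or more relative to plate controls, in a single-dose primary screen at 18.75 µM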
TRPM1 prom inh = inhibitors of MITF-driven TRPM1 promoter in melanoma cells. SK-MEL-5 TRPM1 promoter luciferase, 24 h. inhibition, % at 12.5 µM. 330,000 tested, 0.83% active;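 active means mean inhibition across replicates of 60% or more, whatever share of single replicates reaches that level; inconclusive means some that reach 60%, reason not given; inactive means mean inhibition across replicates below 60%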
CF NFkB inh = cystic fibrosis NF-kB activation inhibition | KKLEB NF-kB-GFP reporter, PAF-induced, GFP fluorescence overnight | inhibition, % at 5 µM | 360,000 tested, 0.86% active | AID 588850;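 active means at least 50% inhibition at 5 µM, scaled per plate between neutral and stimulator controls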;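 further: PAF is a Pseudomonas aeruginosa culture filtrate used as stimulus; plate controls were PAF-stimulated DMSO wells for no effect and unstimulated DMSO wells for full effect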
Shn3 3UTR inh = reduces Shn3 3'UTR luciferase signal in osteoblasts | Clone20 osteoblast Shn3 3'UTR firefly luciferase, 24 h | 360,000 tested, 0.52% active | inhibition, % at 12.5 µM;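 active means mean inhibition of at least 75% with every replicate also reaching 75%; inconclusive means mean inhibition at least 75% but some replicate below; inactive means mean inhibition below 75%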;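 further: 0% = median of neutral control wells and 100% = pilot-screen positive control compound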
Peg3 prom inh-2 = Peg3 promoter inhibition confirmation; shares compounds with Peg3 prom inh-1; HeLa PEG-Prom luciferase reporter, luminescence, overnight; inhibition, % at 20 µM; 1,300 tested, 84% active;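 active means at 20 µM dose, 40% or more inhibition averaged across four replicates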
An asterisk follows results filed as active; ? = inconclusive; · = not tested or not shown.

SMILES	KKLEB cytotox	Peg3 prom inh-1	HIF-2a block	TRPM1 prom inh	CF NFkB inh	Shn3 3UTR inh	Peg3 prom inh-2
CC[C@H](C)[C@H]1O[C@]2(CC[C@@H]1C)C[C@@H]1C[C@@H](CC=C(C)[C@@H](O[C@H]3C[C@H](OC)[C@@H](O[C@H]4C[C@H](OC)[C@@H](O)[C@H](C)O4)[C@H](C)O3)[C@@H](C)C=CC=C3CO[C@@H]4[C@H](O)C(C)=C[C@@H](C(=O)O1)[C@]34O)O2	-51*	84*	53*	58	56*	97*	38
CCc1ccccc1NC(=O)CCS(=O)(=O)c1ccc2c(c1)CCCN2C(C)=O	6	8	3	-4	7	-8	·
O=C(Nc1cccc(S(=O)(=O)N2CCOCC2)c1)c1ccc2c(=O)n3c(nc2c1)CCCCC3	-6	51*	11	6	-13	63	51*
O=C(CSc1nncn1-c1ccccc1)Nc1cc(F)ccc1F	-3	-15	-23	-17	14	-8	·
COCCC(=O)N1CCC(Oc2ccc(C(=O)N3CCCC(COC)C3)cc2)CC1 (stereo not drawn)	-1	4	8	-8	-30	-4	·
CSCCC(NS(=O)(=O)c1ccccc1F)C(=O)NCc1ccncc1 (stereo not drawn)	2	9	10	-11	7	-6	·
COc1ccc(OC)c2c1C(=O)C(Cl)=C(Cl)C2=O	-54*	107*	94*	88*	90*	·	·
Cc1cc(Br)ccc1NC(=O)CNC(=O)Cn1ncc(Cl)c(Cl)c1=O	-51*	111*	8	94*	91*	58	98*
NC(c1csc(Nc2nccc(C(F)(F)F)n2)n1)C1CCCCC1 (stereo not drawn)	0	83*	-1	·	-4	3	94*
N/C(=N\OC(=O)c1ccccc1)c1ccccn1	0	95*	-44	56	-3	23	8
Cc1ccc2oc(/N=C(\N)NC(=O)C(C)(C)C)nc2c1	-61*	82*	81*	72*	-20	·	85*
O=C(CN1CCN(C(=O)CN2C(=O)NC3(CCCC3)C2=O)CC1)Nc1cccc(F)c1	-12	-5	-2	-4	0	4	·
Cc1cc(/C=N/Nc2ncnc(N)c2[N+](=O)[O-])c(C)n1-c1ccccc1	-50*	92*	59*	81*	-14	53	84*
NC(COCc1ccccc1)c1csc(Nc2nncc3ccccc23)n1 (stereo not drawn)	-38	38	-3	·	19	10	·
COc1ccc2nc(Nc3nc(CSc4nnnn4-c4ccccc4)cc(=O)[nH]3)nc(C)c2c1	-46	74*	5	23	23	19	44*
CN(Cc1ccncc1)C(=O)[C@@H]1CCCN1C(=O)[C@@H]1CCCN1	·	·	-17	·	·	·	·
COc1ccc(C(O)c2cnc(C)n2Cc2ccccc2)cc1 (stereo not drawn)	0	-10	-10	·	-36	7	·
Cc1ccc(C)c(NC(=O)C[n+]2ccccc2)c1	2	3	15	3	-2	0	·
O=C(O)c1ccc(/C=N\Nc2ccc(S(=O)(=O)N3CCOCC3)cc2[N+](=O)[O-])cc1	8	3	16	-2	4	14	·
CNCC[C@H](Oc1cccc2ccccc12)c1cccs1	-14	90*	-3	7	47	-19	92*
COCCCNC(=O)c1ccc(Cn2c(=O)c3ccccc3n(Cc3ccccc3C#N)c2=O)cc1	1	54*	13	16	7	8	57*
COc1ccc(CN(C(=O)/C=C/C(=O)c2ccc(OC)cc2O)C(C(=O)NC2CCCCC2)c2ccncc2)cc1 (stereo not drawn)	2	9	32	15	-4	-2	·
CC(C)c1ccc(-c2nc3ccccc3s2)cc1	-79*	72*	77*	92*	21	88*	83*
O=C1C(Cl)=C(N2CCN(c3ccccc3[N+](=O)[O-])CC2)C(=O)c2ccccc21	-11	101*	23	27	30	96*	·
Cc1ccc(-c2nn(-c3ccccc3)cc2CSC(=N)N)cc1	-6	101*	-26	3	-8	-4	41*

Source: PubChem BioAssay
